This is a sample that favours compounds with a hit; in the whole collection about 1.6% have one here.
KCNQ2 enhance: potentiators of rat KCNQ2 potassium channel | hit rate 0.54% among 310,000 | AID 2239 | B-score at 10 µM | O88943 | CHO-K1 KCNQ2, FluxOR thallium flux fluorescence; stronger effect = higher value;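 active means fluorescence ratio B-score at least 3 SD of library B-scores, with initial fluorescence B-score within 3 of them, cut at about 5.3 in these data; same plate scores as AID 2156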;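 further: B-score of peak minus minimum over baseline fluorescence ratio after K+ and Tl+ stimulus; positive B-score means potentiation of KCNQ2 with more thallium influx and brighter signal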
KCNQ2 inh: KCNQ2 (rat) channel inhibition; hit rate 1.1% among 310,000; AID 2156; CHO-K1 KCNQ2, FluxOR thallium flux, 20 min; stronger effect = lower value; O88943; B-score at 10 µM;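 active means fluorescence ratio B-score at most minus 3 library SDs, with starting brightness B-score within 2 library SDs, cut at about -5.5 in these data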
Hits are given with their value; – = inactive; · = no result shown.

SMILES	KCNQ2 enhance	KCNQ2 inh
COc1ccc(OCc2cc(C(=O)NC(C)Cn3cncn3)no2)c(Cl)c1 (configuration not stated)	–	–
CN(C)c1cccc(/C=C(\C#N)c2ccccc2)c1	–	-5.7
COC(=O)C(CC(=O)c1ccc(Br)cc1)n1ccnc1 (configuration not stated)	–	-6.2
N#Cc1ccc(-c2nc3ccccc3c(=O)n2O)cc1	–	–
O=C(COn1nnc2ccc(Cl)cc21)NC12CC3CC(CC(C3)C1)C2	–	-6.1
O=C(O)C1C2CCCCC2=C2CCCCC2C1C(=O)c1ccccc1 (configuration not stated)	–	–
O=C(Cn1ncc2c3ccccc3n(Cc3ccccc3)c2c1=O)NC1CCCC1	·	–
CCNC(=O)CSc1nnc(-c2cccc(S(=O)(=O)N(CC)CC)c2)n1CCc1ccccc1	·	–
COc1ccccc1CCNC(=O)c1ccc(Br)s1	–	-6.3
Cc1ccc(C(OCC(O)CN2CCCCC2CO)c2ccccc2)cc1 (configuration not stated)	–	–
O=c1[nH]cnc2c1C(c1ccccc1)c1c(nc[nH]c1=O)O2	–	–
N#Cc1ccccc1Sc1ccccc1C(=O)OCC(=O)NC12CC3CC(CC(C3)C1)C2	6.3	–
CCOc1cc(CNCCCN2CCOCC2)cc(Br)c1OCc1ccccc1Cl	–	-5.9
Cc1ccc(S(=O)(=O)N(C)c2ccc3c(ncn3C)c2[N+](=O)[O-])cc1	·	–
O=C(CSc1nnc(Cc2ccccc2)n1Cc1ccco1)NC12CC3CC(CC(C3)C1)C2	–	-7.71
Cc1ccc(NC2c3ncccc3C(=O)N2Cc2ccco2)c(C)c1 (configuration not stated)	–	–
COc1ccc(OC)c(N(/C(N)=N/c2nc(C)cc(C)n2)S(=O)(=O)c2ccc(NC(C)=O)cc2)c1	·	–
Cc1cc(NC(=O)CS(=O)(=O)c2cn(Cc3ccc(F)cc3)c3ccccc23)no1	·	–
Cc1ccc2nc(C)c(CN3CCN(c4ccc([N+](=O)[O-])cc4Cl)CC3)n2c1	·	–
COc1ccc(CCNC(=O)Cc2ccc(OCc3ccccc3)c(OC)c2[N+](=O)[O-])cc1OCc1ccccc1	–	-7.67
CC(C)Cn1c(-c2cc(Br)ccc2F)nc2c1c(=O)[nH]c(=O)n2CC(C)C	–	-6.46
COc1ccc(/C=C/c2nc(-c3ccccc3O)n[nH]2)cc1OC	10	–
C=CC[C@@H]1C=C[C@H](O/N=C/c2ccc(C(=O)N3[C@H](c4ccc(C)cc4)[C@@H](C)CC[C@H]3C(=O)OC)cc2)[C@@H](CO)O1	–	-6.1
O=C(/C=C/c1cccnc1)c1ccccc1O	–	-5.9
C=CCN(c1ccc(C(=O)NCCSc2ccccc2)cc1)S(C)(=O)=O	·	–
SMILES	KCNQ2 enhance	KCNQ2 inh
Cc1ccccc1C(=O)NC1CCN(CC(=O)Nc2ccccc2Cl)CC1	–	–
C[C@@H]1CC[C@H]2C(=O)N3[C@@H](CC[C@@H](C)[C@@H]3c3ccc(Br)cc3)C(=O)N2[C@H]1c1ccc(Br)cc1	·	–
CC1CCCN(C(=O)C(Cc2ccccc2)n2cccc2)C1 (configuration not stated)	–	-6.5
COC(=O)Cn1c2ccc(OC)cc2c2nc3ccccc3nc21	–	-5.7
O=C(O)c1ccccc1C(=O)Nc1ccc(Oc2cccc3ccccc23)cc1	–	–
COC(=O)c1sc(N2C(=O)C(O)=C(C(=O)c3ccc(C)o3)C2c2cc(OC)ccc2OC)nc1C (configuration not stated)	–	–
CCOC(=O)C1=C(C)N(C)C(C)=C(C(=O)OCC)C1c1ccsc1	·	–
CCCOc1ccc(N/C=C/C(=O)c2cc(OC)c(OC)c(OC)c2)cc1	·	–
COC(=O)c1scc(C)c1-n1ccc(C(=O)C(=O)N(C)C)c1	–	–
Cc1sc2ncn(CCn3cnc4sc(C)c(C)c4c3=O)c(=O)c2c1C	·	–
Oc1ccc(/C=N/Nc2nc(N3CCCCCC3)nc(N3CCCCCC3)n2)c(O)c1	·	–
CC1CN(C(=O)CCC(=O)NCc2ccccc2)c2ccccc2O1 (configuration not stated)	·	–
CC(C(=O)NCC1CCCCC1)N(C)Cc1ccc(Br)cc1 (configuration not stated)	·	–
[O-]/C(=C(\C(=S)Nc1ccc(SC(F)F)cc1)[n+]1cccc(CO)c1)c1ccc(Cl)s1	·	–
O=C(Nc1ccc(F)cc1)c1sc(Cl)nc1-c1ccccc1	·	–
CCC(CO)NCC(O)COCc1ccc2c(c1)OCO2 (configuration not stated)	·	–
O=C(C1=C[C@H](c2ccc(C(F)(F)F)cc2)C[C@H](OCCCCO)O1)N1CCN(Cc2ccc3c(c2)OCO3)CC1	·	–
CC1CCC(NC(=O)C(Cc2ccccc2)n2cccc2)CC1 (configuration not stated)	–	-5.8
O=C(Nc1ccc2[nH]c(=S)sc2c1)Nc1ccccc1F	40	–
O=C(NNC(=O)c1cc2ccccc2oc1=O)c1ccccc1[N+](=O)[O-]	–	–
CC(=O)c1cccc(NC(=O)C(OC(=O)c2cccc(S(=O)(=O)N(C)c3ccccc3)c2)c2ccccc2)c1 (configuration not stated)	–	-5.55
CCCCn1c(N)c(N(CCOC)C(=O)COC(=O)COc2ccc(CC)cc2)c(=O)[nH]c1=O	–	–
COc1ccccc1CNC(=O)Cn1cc([N+](=O)[O-])ccc1=O	–	–
CCC1=NN(C(=O)c2ccc(Cl)cc2)C(O)(c2ccccc2)C1 (configuration not stated)	–	–
C/C(=N\Nc1nc(N2CCCCC2)nc(N2CCOCC2)n1)c1cccs1	–	-7.6
SMILES	KCNQ2 enhance	KCNQ2 inh
Cc1nn(CCO)c2nc(-c3cccs3)cc(C(F)(F)F)c12	5.8	–
O=C(c1noc2c1CSc1ccccc1-2)N1CCN(c2ccc(Cl)cc2)CC1	–	-7.05
OCCN1CCN(CC(O)COc2ccc(C34CC5CC(CC(C5)C3)C4)cc2)CC1 (configuration not stated)	–	-7.1
NS(=O)(=O)c1ccc(CCNC(=O)COC(=O)CC(c2ccccc2)c2ccccc2)cc1	·	–
COC(=O)C1=C(C(=O)OC)[C@@H]2N(C)c3ccccc3[C@@]23C[C@@H](CO)N(C(=O)C2CCC2)C3=N1	–	–
COc1ccc(NC(=O)/C(Cl)=C(/Cl)S(=O)(=O)Cc2ccc(C)cc2)cn1	5.4	–
CCOC(=O)N1CCN(C(=O)CCc2ccc(S(=O)(=O)NC(C)(C)C)cc2)CC1	–	–
Cc1cc(NC(=O)CS(=O)(=O)c2cn(Cc3cccc(F)c3)c3ccccc23)no1	–	-5.69
Cc1[nH]c(=O)c(C#N)c(C)c1CCC(=O)Nc1cc(S(C)(=O)=O)ccc1Cl	–	–
CCC(C)NC(=O)C1CCC(CNS(=O)(=O)c2ccc3c(c2)N(C(C)=O)CCO3)CC1 (configuration not stated)	–	–
COC(=O)c1cc(C(=O)OCC(=O)NCc2ccc3c(c2)OCO3)cc([N+](=O)[O-])c1	·	–
Cc1ccccc1-n1ncc2c1CC(C)(C)CC2NC(=O)CN1CCCC1=O (configuration not stated)	–	–
COc1ccc(N2C(=O)CC(C)(C)CC2=O)cc1OC	·	–
CCn1cc(C(=O)NCCN(C)CCc2ccccc2)c(=O)c2cc(S(=O)(=O)N(C)C)ccc21	–	–
Cc1cc(C(=O)CSc2nc3ccccc3[nH]2)c(C)n1CC1CCCO1 (configuration not stated)	–	-5.6
COc1ccc(Cn2nnnc2C(C(C)C)N(Cc2ccco2)Cc2cccs2)cc1 (configuration not stated)	·	–
CCOC(=O)Cn1c(=N)n(Cc2ccccc2)c2ccccc21	–	–
Cc1c(C(=O)NC(C)C)c(-c2ccccc2)nn1-c1ccccc1	·	–
COc1ccc([N+](=O)[O-])c(OC)c1C(=O)NC(=O)Nc1c(F)cc(F)cc1F	·	–
